Screens (PubChem)
SKN-1 inh: C. elegans SKN-1 inhibition | inhibition, % at 21.8 µM | C. elegans VP596 Pgst-4::GFP/RFP ratio, acrylamide-induced, 24 h | AID 624304 | actives 0.49% (n = 360,000);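 active = interference check ratio from 0.5 to 1.5 plus GFP to RFP signal ratio inhibition reaching or exceeding a fixed threshold, cut at about 30% in these data, passing the limit was not always enough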
esBAF inh: blocks esBAF chromatin remodeling in mouse ES cells; Bmi1-luciferase knock-in reporter, 24 h; 100% = twice the neutral-well signal; reporter increase, % at 12.5 µM; actives 2% (n = 350,000); AID 602393; in the data active = activation above about 40%; inconclusive = no clear call, values can overlap the other calls;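 also: 0% = median of the plate's neutral control wells and 100% = double that signal; a rise in the Bmi1 reporter signal indicates esBAF inhibition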
GRIN3A LBD mod: NR3A (human) ligand-binding domain modulation; NR3A LBD differential scanning fluorimetry, Tm shift; 0% = protein alone, 100% = glycine-bound protein; Tm shift relative to glycine control, % at 25 µM; actives 2.5% (n = 340,000);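 active = melting temperature shift of at least 10% of the positive control shift, at one fixed dose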
Vif imaging: inhibitors of HIV Vif; HEK293T cells, Vif self-association by quenched fluorescence, imaging, 24 h; inhibition, % at 7.49 µM; actives 0.35% (n = 340,000); AID 602346; in the data active = inhibition above about 50%, passing the limit was not always enough; inconclusive = no clear call, values can overlap the other calls; inactive = below about 31%
SMARCA2 activ: SMARCA2 function activation, primary screen. MG213 cells, MMTV-luciferase reporter, dexamethasone, overnight. activation, % at 9.1 µM. actives 1% (n = 370,000); in the data active = activation above about 7.8%;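 also: 0% = vehicle wells and 100% = reference activator wells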
NadD inh: inhibitors of Staphylococcus aureus NadD; actives 0.78% (n = 360,000); purified NadD enzyme, colorimetric absorbance read-out; inhibition, % at 20 µM; in the data active = inhibition above about 26%
SMARCA2 conf: SMARCA2 activation, confirmation screen; MG213 cells, MMTV-luciferase with dexamethasone, luminescence, overnight; MG213 cells expressing E1A, Rb sequestered; DMSO wells 0%, reference activator 100%; actives 30% (n = 3,500); activation, % at 9.1 µM; AID 652260; shares compounds with SMARCA2 activ;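 active = activation above its plate's cutoff, the mean activation of tested wells plus 3 SD, cut at about 7.9% in these data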
VP16 Luc act: GAL4-VP16 reporter activation counter-screen; activation, % at 9.1 µM; shares compounds with SMARCA2 activ; HEK293 GAL4-VP16 pG5luc reporter, luciferase luminescence; scaled: DMSO wells 0%, SAHA wells 100%; actives 41% (n = 3,500);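 active = activation above the solvent-only control well mean plus 3 SD, averaged across control plates, cut at about 5.2% in these data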
Starred values were filed as active, the others as inactive; ? = inconclusive; nt = no result shown. Shown are actives, neighbours in structure and some others; about 5.2% of the full set was active somewhere.

SMILES	SKN-1 inh	esBAF inh	GRIN3A LBD mod	Vif imaging	SMARCA2 activ	NadD inh	SMARCA2 conf	VP16 Luc act
CCCOC(=O)CC1C(=O)NCCN1Cc1ccccc1C (centres undefined)	8	-34	-2	17	9.5*	0	-3	0
O=C(Nc1ccc(Br)cc1)c1ccc(N2C(=O)C3CCCCC3C2=O)cc1 (centres undefined)	5	-2	5	-7	-2	-7	nt	nt
Cc1ccc(C(=O)Nc2nnc(C)s2)cc1	0	nt	1	1	13*	-3	6	16*
CNC[C@@H]1Oc2cc(C#CCN(C)C)ccc2S(=O)(=O)N([C@H](C)CO)C[C@H]1C	nt	-2	nt	nt	nt	nt	nt	nt
O=C(Nc1ccc(F)cc1)N[C@H]1CC[C@H](CC(=O)N2CCOCC2)O[C@@H]1CO	nt	-3	nt	nt	nt	nt	nt	nt
CCCNC(=O)Nc1ccc2c(c1)C(=O)N(C)C[C@H](OC)[C@H](C)CN(CCC(F)(F)F)[C@@H](C)CO2	nt	-11	nt	nt	nt	nt	nt	nt
CCC(=O)Nc1cccc(NC(=O)c2cc3ccccc3o2)c1	4	38	-1	17	8.9*	-8	3	9.8*
COc1ccccc1C(=O)NC1CCCCCCC1	-9	18	-2	-1	8.0*	0	5	3
CCOC(=O)Cc1nn(Cc2ccc(Cl)cc2)c(=O)c2ccccc12	-7	0	-2	-6	8.8*	-6	-4	1
O=C(Nc1cc2c(oc1=O)CCCC2=O)c1ccc(Cl)cc1	-18	39	0	10	9.4*	5	5	2
Cc1ccc(NC(=O)COC(=O)C2CCC(=O)N2)c([N+](=O)[O-])c1 (centres undefined)	10	nt	-1	-7	13*	2	-2	1
CO[C@@H]1CN(C)C(=O)c2cc(NC(=O)C3CCC3)ccc2OC[C@@H](C)NC[C@@H]1C	nt	-7	nt	nt	nt	nt	nt	nt
CCCNC(=O)C[C@@H]1C[C@H]2c3cc(NC(=O)Nc4ccccc4F)ccc3O[C@H]2[C@@H](CO)O1	nt	0	nt	nt	nt	nt	nt	nt
CC(C)NC(=O)Nc1ccc2c(c1)C(=O)N([C@@H](C)CO)C[C@H](C)[C@H](CN(C)S(=O)(=O)c1ccc(F)cc1)O2	nt	0	nt	nt	nt	nt	nt	nt
CC(C#N)(Cc1ccccc1)Nc1ccccc1 (centres undefined)	0	nt	-1	2	10*	0	-2	-1
CCOc1ccc(CCNC(=O)COC(=O)c2cc([N+](=O)[O-])ccc2N2CCOCC2)cc1OCC	5	-6	-1	1	0	1	nt	nt
C[C@@H]1CN([C@H](C)CO)C(=O)Cc2cc(NS(=O)(=O)c3cccs3)ccc2O[C@@H]1CN(C)S(=O)(=O)c1ccc(F)cc1	nt	-3	nt	nt	nt	nt	nt	nt
Cc1ccccc1-c1nc(-c2ccccn2)no1	12	nt	-2	-2	1	-8	nt	nt
CC=Cc1ccc2n(c1=O)C[C@@H]1[C@@H](CO)[C@H](C(=O)NCCOC)[C@H]2N1Cc1nccs1 (mixture of isomers)	nt	-1	nt	nt	nt	nt	nt	nt
CCC(C)(C(=O)NC1CCCCC1)N(Cc1ccco1)C(=O)CC1NC(=O)NC1=O (centres undefined)	-12	1	0	3	8.4*	7	-3	0
CC(C)(C)c1ccc(/C=N/NC(=O)c2ccccn2)cc1	2	nt	-1	5	9.8*	2	2	9.0*
COc1cc2sc3cc(NCc4ccc(C)o4)ccc3c(=O)c2cc1OC	37*	nt	2	nt	8.7*	-2	8.9*	9.3*
CCCNC(=O)N(C)C[C@@H]1Oc2cc(-c3ccc(C)cc3)ccc2S(=O)(=O)N([C@H](C)CO)C[C@H]1C	nt	3	nt	nt	nt	nt	nt	nt
COc1ccc(-c2cc(C(=O)Nc3ccc4c(c3)OCO4)no2)cc1OC	-3	-4	-1	4	-2	5	nt	nt
CC(C(=O)O)c1ccc(C(=O)c2cccs2)cc1 (centres undefined)	-7	0	-1	6	-3	3	nt	nt
SMILES	SKN-1 inh	esBAF inh	GRIN3A LBD mod	Vif imaging	SMARCA2 activ	NadD inh	SMARCA2 conf	VP16 Luc act
C/C(=N\NC(=O)c1ccc(O)cc1O)c1cccnc1	8	nt	-2	4	10*	-1	3	3
C[C@H](CO)N1C[C@H](C)[C@@H](CN(C)C(=O)c2ccccc2)OCCCC[C@H](C)Oc2ccc(NS(C)(=O)=O)cc2C1=O	nt	4	nt	nt	nt	nt	nt	nt
COc1ccc2c(c1OC)C(=O)N1c3ccccc3COC21 (centres undefined)	-5	34	-25	-3	8.2*	-4	8.9*	9.3*
CCOC(=O)c1sc(N)c(C(=O)OCC)c1C	5	nt	-1	-4	22*	-12	7	7.5*
O=C(Cn1nnc(-c2ccccc2)n1)N1CCCCC1	-19	23	0	10	1	-2	nt	nt
O=C1c2cccc3cc([N+](=O)[O-])cc(c23)C(=O)N1CCN1CCCC1	4	-87	-1	0	64*	-2	-2	6.5*
CN1CCN(c2ccc(NC(=O)CSc3ccccc3)cc2F)CC1	1	-3	-1	2	8.1*	-4	7	8.6*
C[C@@H]1CCCCO[C@H](CN(C)C(=O)Nc2ccc(F)cc2)[C@H](C)CN([C@H](C)CO)C(=O)c2cc(NC(=O)CCC(F)(F)F)ccc2O1	nt	3	nt	nt	nt	nt	nt	nt
CO[C@@H]1CN(C)C(=O)c2ccc(NC(=O)C3CCOCC3)cc2OC[C@@H](C)N(CC2CC2)C[C@H]1C	nt	4	nt	nt	nt	nt	nt	nt
COc1ccc(/C=C(/C(=O)c2cccs2)N2C=CC=CC2=C(C#N)C#N)cc1	14	nt	1	-3	15*	-1	-14	11*
N/N=C(/Cc1nc2ccccc2[nH]1)c1ccc([N+](=O)[O-])cc1	-3	nt	-2	2	8.2*	1	4	5.9*
COc1ccc(NC(=O)Nc2ccc3c(c2)CC(=O)N([C@H](C)CO)C[C@H](C)[C@H](CN(C)C(=O)NC(C)C)O3)cc1	nt	-1	nt	nt	nt	nt	nt	nt
Cn1cccc1/C=N/NC(=O)c1cccnc1	13	-4	2	-4	8.3*	3	1	1
Cc1cc(NC(=O)Nc2ccc(F)c(Cl)c2)no1	-7	17	-2	-15	2	-6	nt	nt
CCN(CC)C(=O)CSc1nc(N)c2c3c(sc2n1)CC(C)CC3 (centres undefined)	2	nt	0	-18	8.3*	0	4	8.1*
Cc1ccc(-c2nc(CN3CCCCC3)cc(CN3CCCCC3)c2O)cc1	3	nt	2	0	8.2*	0	3	2
COC(=O)c1ccc(NC(=O)c2ccc3c(c2)OCO3)cc1	2	?	-15	4	3	-4	nt	nt
